# A selection: hits, their analogues and other compounds. The true share with any hit is near 7.3%.
# FLuc counter – qHTS profiling assay for firefly luciferase inhibitor/activator using purifed enzyme and Km concentrations of substrates (counterscreen for miR-21 project). Potency, µM (top dose mostly 57.5 µM), without a hit: at the highest dose activity change, negative = inhibition, actives largely listed as inhibitors. Luciferin 4-monooxygenase (Photinus pyralis), P08659. AID 588342, 2011. purified FLuc, Km substrates, luminescence inhibition. hit rate 6.9% among 360,000;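 also: plate controls were vehicle for no effect and reference inhibitor for full effect; nearly all actives have a fitted effect of over 55% in size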
# Target sequence (P08659 whole entry, looked up): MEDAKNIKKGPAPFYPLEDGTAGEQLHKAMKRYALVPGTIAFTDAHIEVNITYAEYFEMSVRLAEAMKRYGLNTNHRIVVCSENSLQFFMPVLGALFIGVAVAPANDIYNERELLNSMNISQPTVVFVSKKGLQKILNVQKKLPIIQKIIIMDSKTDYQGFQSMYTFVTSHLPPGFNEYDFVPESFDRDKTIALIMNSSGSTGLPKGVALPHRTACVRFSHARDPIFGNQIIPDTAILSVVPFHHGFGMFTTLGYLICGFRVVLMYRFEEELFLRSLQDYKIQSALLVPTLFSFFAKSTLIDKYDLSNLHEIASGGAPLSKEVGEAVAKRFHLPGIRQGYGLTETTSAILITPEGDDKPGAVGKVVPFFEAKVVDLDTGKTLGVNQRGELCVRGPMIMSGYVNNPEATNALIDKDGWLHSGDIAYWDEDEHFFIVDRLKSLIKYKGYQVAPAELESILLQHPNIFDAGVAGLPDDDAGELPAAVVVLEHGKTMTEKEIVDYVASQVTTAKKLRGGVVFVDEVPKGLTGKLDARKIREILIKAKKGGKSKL
#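 Purified P. pyralis luciferase, 10 nM final, with Km-level 10 uM D-luciferin and 10 uM ATP in 50 mM Tris acetate pH 7.5, 10 mM Mg acetate, 0.01% Tween-20, 0.05% BSA; 6-point qHTS titration about 60 µM downward; luminescence read.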
# ELG1 genotox – qHTS screen for small molecules that induce genotoxicity in human embryonic kidney (HEK293T) cells expressing luciferase-tagged ELG1 | HEK293T ELG1-luciferase reporter, luminescence, 16 h | Potency, µM (top dose mostly 46 µM), inactives show top-dose activity change, positive = activation, hits mostly activators | hit rate 1.3% among 330,000 | AID 504466, 2011; also: % of control where 0% means no effect; nearly all actives have a fitted effect of over 60% in size
#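 16 hr compound incubation (37 °C, 5% CO2) of HEK293T cells carrying luciferase-tagged ELG1; luciferase then measured by ONE-Glo luminescence after 30 min at RT.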
# Rab9 promoter act – qHTS Assay for Rab9 Promoter Activators; Huh7 Rab9 promoter-luciferase reporter, luminescence, 24 h; AID 485297, 2010; Potency, µM (top dose mostly 9.22 µM), without a hit: at the highest dose activation, negative = inhibition, hits mostly activators; hit rate 2.8% among 320,000; also: % of control where 0% means no effect; nearly all actives have a fitted effect of over 60% in size
#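 Luminescence from Amplite-detected luciferase (10 minutes, ambient) reports Rab9 promoter activation. Before that, stable Rab9-luciferase Huh7 cells (1500/well, reduced-serum OP-MEM I plus 10% FBS) were exposed to compound for 24 hours at 37C.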
# SMN2 splice enh – qHTS Assay for Enhancers of SMN2 Splice Variant Expression. Potency, µM (highest dose often 46.1 µM), for inactives: top-dose activity change, positive = activation, most hits filed as activators. hit rate 2.8% among 210,000. HEK293 SMN2-luciferase splicing reporter, luminescence, 30-36 h; also: % of control where 0% means no effect; nearly all actives have a fitted effect of over 55% in size
#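 qHTS luciferase splicing reporter: luminescence rises when SMN2 exon 7 is included in transfected HEK293 cells. Compound exposure lasted 30-36 h at 37C, with 4.5 mM final sodium butyrate as control, followed by a ONE-Glo read.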
# NPC1 promoter act – qHTS Assay for NPC1 Promoter Activators | Huh7 NPC1 promoter luciferase reporter, 24 h | Potency, µM (series often up to 9.22 µM), for inactives: top-dose activation, hits mostly activators | hit rate 2.4% among 320,000; also: % of control where 0% means no effect; nearly all actives have a fitted effect of over 60% in size
#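 Quantitative HTS used a cell-based reporter: Huh7 cells stably bearing the NPC1 promoter upstream of luciferase were treated with compounds for 24 h, and promoter activation was read as luminescence.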
# uPA surface inh – qHTS for Inhibitors of Cell Surface uPA Generation. cell surface uPA generation assay, qHTS. Potency, µM (doses to about 38.3 µM), for inactives: top-dose activity change, negative = inhibition, most hits filed as inhibitors. hit rate 0.31% among 330,000; active = well fitted inhibition curve with a large enough effect; inconclusive = small, poorly fitted or top-dose-only effect; inactive = no such curve, though single readings can be large or run the other way; tested in mouse RAW 264.7 cells; also: % is scaled to controls: 0 for no effect and ±100 for the full control effect; nearly all actives have a fitted effect of over 55% in size
# The depositor's hits bear a star; ? = inconclusive; nt = no result shown; [ ] = another dose, or the depositor's remark. Unless noted, calls follow the shape of the dose curve; as a rule, active = well fitted curve in the direction sought with a large enough effect; inconclusive = small, poorly fitted or top-dose-only effect, or another doubt; inactive = no such curve, though single readings can be large; an effect the other way counts as inactive or inconclusive. Potency is read from the fitted curve at half-maximal effect.
SMILES,FLuc counter,ELG1 genotox,Rab9 promoter act,SMN2 splice enh,NPC1 promoter act,uPA surface inh
COC(=O)/C=C1\S/C(=N/N=C/c2ccccc2)NC1=O,6µM*,0%,-3%,6%,2%,-13%
CCN(CC)S(=O)(=O)c1ccc2c(c1)N(CC(=O)NCCc1ccc(OC)c(OC)c1)C(=O)CO2,0%,nt,nt,nt,nt,nt
CC1CCCN(c2ccc(C(=O)NCC3CCCO3)cn2)C1 (stereo not given),?,16%,?,13µM*,?,-5%
COc1ccccc1NC(=O)Nc1nc(CC(=O)NCc2cccnc2)cs1,?,0%,1%,nt,-4%,-3%
S=C(c1ccc(-c2ccc(Cl)cc2)o1)N1CCCCC1,1.1µM*,2.6µM*,1.4µM*,5µM*,1.3µM*,nt
C/C(=N\Nc1ccccc1)c1cc2ccccc2oc1=O,21µM*,12%,25%,nt,10%,-7%
O=C(Cn1nnc(-c2ccc3c(c2)OCO3)n1)Nc1ccccc1C(=O)O,15µM*,?,27%,nt,?,9%
CCCOc1ccc(NC(=O)CC2C(=O)N(c3ccc(OC)cc3)C(=O)N2CCc2ccncc2)cc1 (stereo not given),-10%,nt,nt,nt,nt,nt
CCc1ccc(NC(=O)N2CCCCCC2)cc1,13µM*,21µM*,1.8µM*,nt,2.2µM*,-4%
CCOc1ccc(-c2n[nH]c(=S)o2)cc1,11µM*,16%,20%,17%,-4%,-1%
Cc1nn(-c2ccccc2)c2sc(C(=O)N3CCOCC3)cc12,11µM*,?,3.5µM*,11µM*,?,-3%
CCOc1ccccc1-c1nc(-c2ccncc2)no1,-19%,nt,nt,-5%,nt,2%
Cc1ccc(S(=O)(=O)N(CC(=O)Nc2ccc(F)cc2F)Cc2ccc(F)cc2)cc1,6%,nt,nt,-15%,nt,nt
O=C1C=CC2=C3c4cc(O)c(O)cc4C[C@@]3(O)COC2=C1,nt,nt,nt,-20%,nt,nt
COC(=O)c1ccc(-n2c(C)cc(C(=O)CSc3ccc(NC(C)=O)cc3)c2C)cc1,-12%,-8%,-2%,-12%,0%,7%
N=c1scc(-c2ccccc2)n1/N=C/c1ccco1,6.7µM*,?,3.5µM*,?,?,2%
CCCCOc1ccc(C(=O)Nc2ccc3c(c2)OCO3)cc1,?,?,?,?,22%,?
CC(C)(C)CC(=O)O/N=C(\N)c1ccccn1,4.8µM*,2.6µM*,0.63µM*,7.1µM*,0.56µM*,-6%
Brc1ccc(-c2csc(N3CCCCCC3)n2)cc1,8.5µM*,7%,-15%,nt,-8%,1%
CCN(CC)c1ccc(/C=N/NC(=O)C2CC2)cc1,15µM*,?,?,nt,16%,?
O=c1ccc2[n+]([O-])c3ccc(O)cc3oc-2c1,15µM*,-10%,0%,nt,2%,-11%
Cc1ccccc1Cn1nnc2c(=O)[nH]c(C3CCCN(C(=O)c4ccc(F)cc4)C3)nc21 (stereo not given),3%,nt,nt,28%,nt,nt
CCOC(=O)c1ccc(NC(=O)CSc2ccc(-c3sc(C)nc3C)nn2)cc1,-11%,nt,nt,nt,nt,nt
Cc1cc(NC(=O)c2sccc2C)n(-c2cccc(Cl)c2)n1,27µM*,3%,3%,-3%,2%,0%
CCOc1ccc(NC(=O)C2CC(=O)N(c3ccc(C(C)C)cc3)C2)cc1 (stereo not given),-2%,nt,nt,3%,nt,nt
C(=C\c1ccccc1)/C=N/Nc1nc2ccccc2[nH]1,3.8µM*,18µM*,4.5µM*,nt,3.2µM*,4µM*
CN(C)c1ccc(NC(=O)c2sc(SCC(=O)Nc3nccs3)nc2N)cc1,1.9µM*,?,?,69%,25%,-4%
COCCN(C(=O)COC(=O)Cc1coc2cc3c(cc12)CCC3)c1c(N)n(Cc2ccccc2)c(=O)[nH]c1=O,24µM*,0%,-4%,nt,-4%,2%
COc1cccc(NC(=O)c2ccccc2NC(=O)c2ccncc2)c1,nt,-1%,nt,nt,nt,-11%
COc1ccc(N2CCN(C(=O)CCCOc3cc(=O)n(C)c4ccccc34)CC2)cc1,3%,0%,2%,-8%,-1%,nt

# Assay outcomes: PubChem, National Center for Advancing Translational Sciences (NCATS)
